The results in this text go back to PubChem BioAssay (Tox21).

Experiment [1] is described as follows: qHTS assay to identify small molecule antagonists of the androgen receptor (AR) signaling pathway using the MDA cell line in the presence of 0.5 nM R1881 - cell viability counter screen (AID 1259242). Note: nearly all actives have a fitted effect of over 45% in size. In short, it runs like this: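 Viability of MDA-kb2 cells was multiplexed with the luciferase AR readout; after 16 hr with compounds and R1881 at 0.5 nM final, CellTiter-Fluor fluorescence was recorded.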

In experiment [2] the target is Androgen receptor (Homo sapiens) (UniProt P10275). Briefly: qHTS assay to identify small molecule antagonists of the androgen receptor (AR) signaling pathway using the MDA cell line in the presence of 0.5 nM R1881 (AID 1259243). Note: nearly all actives have a fitted effect of over 50% in size. In a few lines:
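Reporter cells cultured without CO2 receive test chemicals, then 0.5 nM R1881 final; after 16 hr at 37C, ONE-Glo is added and light output recorded.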

The target of experiment [3] is Estrogen receptor (Homo sapiens) (UniProt P03372). The experiment can be described thus: qHTS assay to identify small molecule antagonists of the estrogen receptor alpha (ER-alpha) signaling pathway using the BG1 cell line in the presence of 0.1 nM 17-beta-estradiol (AID 1259244). Note: nearly all actives have a fitted effect of over 50% in size. In short, it runs like this:
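Estradiol at 0.1 nM (final) stimulates the endogenous ER-alpha of VM7Luc4E2 cells carrying an ERE-driven luciferase; compounds are co-incubated 22 h at 37C and luciferase output quantified by luminescence.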
In general terms: In qHTS, concentration-response curves come from the screen itself.

Experiment [4] in a line: qHTS assay to identify small molecule HDAC inhibitors (AID 1259364). For activity change, negative = inhibition: top concentration of the series differs between compounds. Note: potency is the fitted concentration of half-maximal effect.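 Note: wild-type HCT-116 cells with endogenous class I/II HDAC activity; nearly all actives have a fitted effect of over 45% in size.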 In a few lines: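 Read-out: luminescence of HDAC-Glo I/II reagent, 30 min RT, reflecting class I/II deacetylase activity in whole HCT-116 cells pre-exposed 2 h to DMSO-dissolved compounds.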
A short description of experiment [5]: qHTS assay to identify small molecule HDAC inhibitors - cell viability counter screen (AID 1259365). Note: series mostly up to about 92 µM; nearly all actives have a fitted effect of over 50% in size. In short, it runs like this: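 Following a 2hr exposure of overnight-plated wild-type HCT-116 cells to DMSO-delivered compounds, CellTiter-Glo was added and luminescence recorded after 30min at room temperature.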
Experiment [6] can be described thus: qHTS assay to identify small molecule agonists of the sonic hedgehog signaling (Shh) pathway - cell viability counter screen (AID 1259366). Note: nearly all actives have a fitted effect of over 50% in size. In short, it runs like this:
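After a 4hr attachment at 37C, NIH/3T3 cells bearing an integrated Gli1-driven luciferase reporter were dosed with compounds. Treatment lasted 24hr, with the final hour including CellTiter-Fluor for a fluorescence viability measurement.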

A short description of experiment [7]: qHTS assay to identify small molecule antagonists of the sonic hedgehog signaling (Shh) pathway - cell viability counter screen (AID 1259367). Note: nearly all actives have a fitted effect of over 55% in size. In a few lines:
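NIH/3T3-derived Gli1-Luc reporter cells (2,000 per well) rested 4 hr at 37 C, then received DMSO compounds plus conditioned medium. After 23 hr of treatment, CellTiter-Fluor was added for 1 hr at 37C and fluorescence read.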

The nature of experiment [8]: qHTS assay to identify small molecule agonists of the sonic hedgehog signaling (Shh) pathway (AID 1259368; calls by dose curve;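 note: NIH/3T3-derived 3T3Gli1-Luc cells carrying a stable Gli1-driven firefly luciferase reporter; series mostly up to about 92 µM; nearly all actives have a fitted effect of over 15% in size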). In short, it runs like this:
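A Gli1 transcriptional response element controlled firefly luciferase in 3T3Gli1-Luc cells. Compounds and a positive control were added 4 hr after plating, and cells were incubated a further 24 hr at 37 C before luminescence detection.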

The nature of experiment [9]: qHTS assay to identify small molecule antagonists of the sonic hedgehog signaling (Shh) pathway (AID 1259369; calls by dose curve; note: nearly all actives have a fitted effect of over 45% in size). In a few lines: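 For antagonist detection, the reporter line received test compounds together with conditioned medium, incubated 24hr at 37 C, 5% CO2, then luminescence was recorded following 30min room-temperature luciferase reagent incubation.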
In experiment [10] the target is Estrogen receptor beta (Homo sapiens) (UniProt Q92731). The experiment can be described thus: qHTS assay to identify small molecule agonists of the estrogen receptor beta (ER-beta) signaling pathway (AID 1259377; active = well fitted activation curve with a large enough effect in the signal ratio in the repeat runs, not every such curve was filed as active; the % refers to the signal ratio). In short, it runs like this:
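In HEK293T cells bearing a UAS-beta-lactamase reporter under ER-beta control, DMSO-delivered compounds were incubated for 16 hr at 37C. Activity was detected as fluorescence 2 hours after LiveBLAzer B/G FRET substrate addition.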

For experiment [11] the target is unchanged. Briefly: qHTS assay to identify small molecule antagonists of the estrogen receptor beta (ER-beta) signaling pathway (AID 1259378; active = well fitted inhibition curve with a large enough effect in the signal ratio in the repeat runs, not every such curve was filed as active; the % refers to the signal ratio). In short, it runs like this:
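ER-beta-UAS-bla HEK293T (GripTite) cells in 2% charcoal-stripped FBS medium were preincubated 6 hr at 37C, dosed with compound, then stimulated with 1 nM E2 (final) for 16 hr; beta-lactamase reporter read by B/G FRET fluorescence after 2 hr substrate loading.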

Experiment [12] can be described thus: qHTS assay to identify small molecule agonists of the androgen receptor (AR) signaling pathway in the presence of an antagonist - cell viability counter screen (AID 1259379).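 Note: MDA-kb2 human breast cancer cells carrying an MMTV luciferase reporter; series mostly up to about 92 µM; nearly all actives have a fitted effect of over 25% in size.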 In a few lines: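 Seed MDA-kb2 at 3,000 cells/well; incubate 5 hr, 37C, 0% CO2. Add nilutamide to 3.0uM final, then pin compounds at 15 concentrations. Incubate 16 hr. Add CellTiter-Fluor at 15 hr, read fluorescence after 1 hr.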

Experiment [13] is described as follows: qHTS assay to identify small molecule agonists of the estrogen receptor beta (ER-beta) signaling pathway - cell viability counter screen (AID 1259380). Note: nearly all actives have a fitted effect of over 30% in size. In short, it runs like this: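 CellTiter-Glo read, 30 min RT, same wells as bla assay; cells ER-beta-UAS-bla HEK293T; 16 hr compound, 37C; medium 2% charcoal-stripped FBS.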
The target of experiment [14] is Androgen receptor (Homo sapiens) (UniProt P10275). The experiment can be described thus: qHTS assay to identify small molecule agonists of the androgen receptor (AR) signaling pathway in the presence of an antagonist (AID 1259381; calls by dose curve; note: nearly all actives have a fitted effect of over 15% in size). In a few lines:
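Test compounds at 15 concentrations were incubated for 16hr with MDA-kb2 reporter cells in presence of 3.0uM nilutamide (final). Signal: ONE-Glo luciferase luminescence.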

The nature of experiment [15]: qHTS assay to identify small molecule antagonists of the estrogen receptor beta (ER-beta) signaling pathway - cell viability counter screen (AID 1259382). Note: series mostly up to about 92 µM; nearly all actives have a fitted effect of over 55% in size. In short, it runs like this:
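In this multiplexed counter screen, cells were seeded at 2,000 per well in medium with 2% charcoal-stripped FBS and incubated 6 hr before compound and 1nM final E2 were added. Sixteen hours later, ATP-based luminescence reported viability.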

Experiment [16] concerns the target Estrogen receptor (Homo sapiens) (UniProt P03372). Briefly: qHTS assay to identify small molecule agonists of the estrogen receptor alpha (ER-alpha) signaling pathway in the presence of an antagonist (AID 1259383; calls by dose curve; note: top concentration of the series differs between compounds; nearly all actives have a fitted effect of over 15% in size). In a few lines: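 Stably transfected VM7Luc4E2 reporter cells, kept 5 days in charcoal-stripped serum, received ICI-182,780 at 10.0nM final before compound addition. Following 22hr incubation at 37C and 5% CO2, luciferase signal was read by luminescence.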

Experiment [17] is described as follows: qHTS assay to identify small molecule agonists of the estrogen receptor alpha (ER-alpha) signaling pathway in the presence of an antagonist - cell viability counter screen (AID 1259386).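 Note: series mostly up to about 92 µM; cells exposed to compounds for 22 h at 37 °C before the viability read; nearly all actives have a fitted effect of over 30% in size.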 In short, it runs like this: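 Viability counter screen using VM7Luc4E2 (full-length ER-alpha, four ERE-luciferase). The cells were treated with compounds alongside ICI-182,780 10.0nM for 22hr, and live-cell protease fluorescence was quantified with CellTiter-Fluor.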

A short description of experiment [18]: qHTS assay to identify small molecule agonists or antagonists of the thyroid stimulating hormone receptor (TSHR) signaling pathway - wild type cell line counter screen (AID 1259384; calls by dose curve). In short, it runs like this: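 Wild-type HEK293 cells were plated 18 h at 37 C/5% CO2, pin-dosed with compound plus Ro20-1724 medium, held 30 min at room temperature, then given cAMP-d2 and anti-cAMP-cryptate; fluorescence was read after 1 h. Fifteen concentrations, triplicate.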

Experiment [19] concerns the target Thyrotropin receptor (Homo sapiens) (UniProt P16473). The experiment can be described thus: qHTS assay to identify small molecule antagonists of the thyroid stimulating hormone receptor (TSHR) signaling pathway (AID 1259385; calls by dose curve; note: nearly all actives have a fitted effect of over 20% in size). In short, it runs like this:
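TSHR-HEK293 cells were plated and held 18 h at 37C/5% CO2, then given compound plus Ro20-1724 and stimulated with TSH at 1.5 ng/mL final. After 30 min at room temperature, cAMP was detected with cAMP-d2/anti-cAMP-cryptate (1 h) by fluorescence.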

Experiment [20] is described as follows: qHTS assay to identify small molecule phospholipidosis (PLD) inducers (AID 1259344; active = well fitted curve in the direction sought with a large enough effect; an effect the other way counts as inactive or inconclusive). In short, it runs like this: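 HepG2 cells on collagen I, attached 4 h at 37 C, were co-treated with compound and LipidTOX Red dye for 24 h at 37 C, then fixed with paraformaldehyde plus Hoechst 33342 and imaged by high-content microscopy for phospholipid accumulation.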

Molecules are shown by their SMILES. A number with no mark means an inactive call. Inconclusive results are not listed. The source made the active and inactive calls. Unless noted, calls come from the whole dose curve; as a rule, active = well fitted curve in the direction sought with a large enough effect in the repeat runs; inconclusive = weak or mixed curves; inactive = no such curve, though single readings can be large; an effect the other way counts as inactive or inconclusive.
% is set by controls: 0 for no effect and ±100 for the full control effect.

Chain of Estrogen receptor (Homo sapiens) (P03372 whole entry, looked up): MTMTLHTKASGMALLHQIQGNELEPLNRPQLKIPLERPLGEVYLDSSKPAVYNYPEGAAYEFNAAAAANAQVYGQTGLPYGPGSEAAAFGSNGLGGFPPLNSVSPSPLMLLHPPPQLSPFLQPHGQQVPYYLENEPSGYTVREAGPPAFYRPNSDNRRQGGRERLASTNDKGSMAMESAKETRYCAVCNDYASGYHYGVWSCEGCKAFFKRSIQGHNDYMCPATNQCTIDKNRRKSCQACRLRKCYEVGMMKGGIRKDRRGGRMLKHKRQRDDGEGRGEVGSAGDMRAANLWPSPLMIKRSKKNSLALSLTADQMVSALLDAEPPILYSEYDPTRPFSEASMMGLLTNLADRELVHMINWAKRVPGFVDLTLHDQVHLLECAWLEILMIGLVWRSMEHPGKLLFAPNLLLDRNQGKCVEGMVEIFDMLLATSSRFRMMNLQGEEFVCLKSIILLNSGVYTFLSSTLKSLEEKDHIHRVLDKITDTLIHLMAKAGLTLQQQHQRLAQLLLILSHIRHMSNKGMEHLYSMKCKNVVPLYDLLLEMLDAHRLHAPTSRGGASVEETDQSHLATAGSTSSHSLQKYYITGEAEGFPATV
Chain of Estrogen receptor beta (Homo sapiens) (Q92731 whole entry, looked up): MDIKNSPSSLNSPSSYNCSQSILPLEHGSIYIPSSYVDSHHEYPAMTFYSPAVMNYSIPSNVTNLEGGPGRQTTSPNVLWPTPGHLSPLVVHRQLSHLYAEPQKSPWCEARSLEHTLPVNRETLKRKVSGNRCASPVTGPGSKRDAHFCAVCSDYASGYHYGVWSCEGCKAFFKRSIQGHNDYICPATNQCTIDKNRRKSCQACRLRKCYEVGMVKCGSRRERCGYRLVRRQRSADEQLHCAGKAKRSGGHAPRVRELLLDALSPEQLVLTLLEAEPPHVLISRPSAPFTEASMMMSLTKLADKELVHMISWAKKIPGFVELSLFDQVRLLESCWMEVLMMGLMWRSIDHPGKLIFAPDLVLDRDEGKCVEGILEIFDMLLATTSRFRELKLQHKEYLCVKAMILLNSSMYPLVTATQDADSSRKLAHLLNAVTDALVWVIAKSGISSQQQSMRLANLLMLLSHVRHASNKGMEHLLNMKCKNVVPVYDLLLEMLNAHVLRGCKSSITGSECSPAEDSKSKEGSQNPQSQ
Chain of Androgen receptor (Homo sapiens) (P10275 whole entry, looked up): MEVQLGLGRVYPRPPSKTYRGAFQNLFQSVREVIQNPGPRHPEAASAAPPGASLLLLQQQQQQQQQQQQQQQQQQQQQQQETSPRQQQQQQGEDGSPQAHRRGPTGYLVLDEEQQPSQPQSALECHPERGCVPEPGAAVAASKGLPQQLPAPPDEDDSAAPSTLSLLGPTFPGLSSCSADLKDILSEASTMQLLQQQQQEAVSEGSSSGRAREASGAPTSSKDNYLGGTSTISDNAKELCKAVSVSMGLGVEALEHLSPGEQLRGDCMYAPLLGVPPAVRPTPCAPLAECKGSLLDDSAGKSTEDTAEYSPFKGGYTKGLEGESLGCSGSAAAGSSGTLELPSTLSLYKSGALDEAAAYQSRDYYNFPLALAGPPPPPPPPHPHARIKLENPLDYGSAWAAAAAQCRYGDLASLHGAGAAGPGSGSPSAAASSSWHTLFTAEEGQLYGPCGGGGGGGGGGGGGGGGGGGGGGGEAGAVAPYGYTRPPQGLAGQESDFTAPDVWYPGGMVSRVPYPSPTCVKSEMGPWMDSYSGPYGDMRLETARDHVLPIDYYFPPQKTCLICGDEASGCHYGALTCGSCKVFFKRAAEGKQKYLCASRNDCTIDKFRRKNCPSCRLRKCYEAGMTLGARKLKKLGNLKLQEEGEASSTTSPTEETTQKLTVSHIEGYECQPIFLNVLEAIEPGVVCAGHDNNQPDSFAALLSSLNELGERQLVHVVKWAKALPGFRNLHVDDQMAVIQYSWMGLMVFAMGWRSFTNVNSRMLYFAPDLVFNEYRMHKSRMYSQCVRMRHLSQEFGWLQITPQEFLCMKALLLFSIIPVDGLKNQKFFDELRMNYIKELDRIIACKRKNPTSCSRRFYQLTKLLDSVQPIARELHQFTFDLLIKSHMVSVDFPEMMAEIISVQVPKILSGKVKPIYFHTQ
Chain of Thyrotropin receptor (Homo sapiens) (P16473 whole entry, looked up): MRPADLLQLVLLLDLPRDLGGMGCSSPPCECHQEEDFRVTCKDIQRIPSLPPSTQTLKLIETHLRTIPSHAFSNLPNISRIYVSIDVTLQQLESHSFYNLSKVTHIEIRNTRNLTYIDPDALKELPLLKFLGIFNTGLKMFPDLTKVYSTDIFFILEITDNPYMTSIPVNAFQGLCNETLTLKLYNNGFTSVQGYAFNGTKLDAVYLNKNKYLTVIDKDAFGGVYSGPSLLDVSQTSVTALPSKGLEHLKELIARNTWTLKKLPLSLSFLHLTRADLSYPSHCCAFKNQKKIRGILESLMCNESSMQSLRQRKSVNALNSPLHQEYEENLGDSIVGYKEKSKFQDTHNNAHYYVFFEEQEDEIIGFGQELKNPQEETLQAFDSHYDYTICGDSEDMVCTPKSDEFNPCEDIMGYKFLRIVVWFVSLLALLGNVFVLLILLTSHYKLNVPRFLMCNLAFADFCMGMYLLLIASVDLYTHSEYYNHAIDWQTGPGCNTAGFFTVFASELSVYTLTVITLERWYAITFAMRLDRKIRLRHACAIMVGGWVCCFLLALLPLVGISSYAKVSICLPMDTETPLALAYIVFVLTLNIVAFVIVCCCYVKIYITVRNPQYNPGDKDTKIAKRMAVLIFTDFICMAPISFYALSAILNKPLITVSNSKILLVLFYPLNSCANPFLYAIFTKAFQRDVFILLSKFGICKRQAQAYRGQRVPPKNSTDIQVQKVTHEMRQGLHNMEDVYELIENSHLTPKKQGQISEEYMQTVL

Consider `CCCCCCI`, for which the outcome in experiment [1], in experiment [5], in experiment [8] and in experiment [10] was inactive. The Potency result in experiment [2], in experiment [3], in [4], in experiment [6], in experiment [7] and in experiment [9] was “inactive” throughout. Moreover, the Potency result in experiment [11], in experiment [12], in experiment [13], in experiment [14], in experiment [15] and in [16] was “inactive” each time. Moreover, the Potency result in [17] was “inactive”.
`Clc1ccccc1N1CCNCC1`: the result in experiment [1], in experiment [5] and in experiment [8] was inactive. The Potency result in experiment [2], in experiment [3], in experiment [4], in [6], in experiment [7] and in [9] was “inactive” each time. Moreover, the Potency entry in experiment [11], in experiment [12], in [14], in experiment [15], in experiment [16] and in experiment [18] was “inactive” throughout. The Potency entry in experiment [19] and in experiment [17] was “inactive” throughout.
For `O=C(N[C@H]1CN2CCC1CC2)c1cc2ccoc2cn1`, the outcome in experiment [1], in [5] and in experiment [8] was inactive. Besides, the Potency result in experiment [2], in experiment [3], in experiment [6], in [7], in experiment [9] and in experiment [11] was “inactive” in each case. In addition, the Potency result in [12], in [14], in experiment [15], in [16], in experiment [18] and in [17] was “inactive” each time.
Take `CC(C(O)c1ccccc1)N(C)C/C=C/c1ccccc1` (stereo unspecified): the outcome in [1], in experiment [5] and in experiment [8] was inactive. Also, the Potency result in [2], in [3], in experiment [4], in experiment [6], in [7] and in experiment [9] was “inactive” in each case. Moreover, the Potency entry in experiment [11], in experiment [12], in experiment [14], in experiment [15], in [16] and in experiment [18] was “inactive” each time. Also, in [17], the Potency result was “inactive”.
As to `CCOC(=O)C1(c2ccccc2)CCN(CCc2ccc(N)cc2)CC1`, the outcome in experiment [1], in experiment [5], in experiment [8] and in experiment [10] was inactive. For the same compound, the Potency result in [2], in [3], in experiment [6], in experiment [7], in experiment [9] and in experiment [11] was “inactive” in each case. For the same compound, the Potency entry in experiment [12], in experiment [14], in experiment [15], in experiment [18] and in experiment [19] was “inactive” each time.
On to `O=C1c2ccccc2C(=O)c2ccccc21`, for which the viability change, negative = cytotoxic is 3.34% [at 19 µM] in [1], 1.77% [at 19 µM] in experiment [6] and -0.095% [at 19 µM] in experiment [7]. Besides, the activity change, negative = inhibition in experiment [3] is 34.1% [at 19 µM]; in [9] it was 17.7% [at 19 µM]. The result in experiment [20] was inactive. In experiment [4], the Potency is 3.66 µM (active). The activity change, negative = cytotoxicity in experiment [5] was -0.295% [at 19 µM]; in experiment [12], -1.61% [at 19 µM]; in experiment [13], 3.21% [at 19 µM]; in [15] it was -0.678% [at 19 µM]; in experiment [17], 2.11% [at 19 µM]. Also, the activity change in [8] was 1.5% [at 18.9 µM]. Besides, the activation in experiment [10] was 1.09% [at 19 µM]. Besides, the activity, negative = inhibition in experiment [11] was 0.94% [at 19 µM]. In experiment [18], the cAMP activity change is -4.84% [at 18.9 µM, stronger effect = higher value].
Turning to `CC(COc1ccc(Oc2ccccc2)cc1)Oc1ccccn1` (stereo unspecified), the outcome in experiment [1], in experiment [5], in [8] and in [10] was inactive. In addition, the Potency result in experiment [2], in experiment [6], in experiment [7], in [9], in experiment [11] and in experiment [12] was “inactive” each time. The Potency entry in experiment [13], in [14], in experiment [15] and in [17] was “inactive” each time.
Consider `Clc1cccc(N2CCNCC2)c1`, for which the result in experiment [1], in [20], in experiment [5], in [8] and in experiment [10] was inactive. Further, the Potency entry in experiment [3], in [4], in [6], in experiment [7], in experiment [9] and in [11] was “inactive” each time. Further, the Potency result in [12], in experiment [15], in experiment [16], in [18] and in experiment [19] was “inactive” throughout.
